Source: PubChem BioAssay (EPA / NIEHS)
Several values for one entry are separate records, joined by “and”; a condition that tells them apart may be missing. Equal values may be shown once. Some structures have more than one record in an assay (separate samples or runs), and their calls can disagree. Activity calls are given as the source filed them. How the source made its calls: active means hit-call score of the fitted dose curve at least 0.9, where 1 is the maximum; inactive means score below 0.9.

Columns and labels:
[1] = read-out: Interferon-gamma inducible Protein 10 (IP10), CXCL10 (gene 3627); test: BSK_BE3C_IP10: BioMAP Diversity Plus: BE3C Assay for Interferon-gamma inducible Protein 10 (IP10) Biomarker Activity (AID 2283034); details: primary human bronchial epithelial cells; actives raise or lower the signal
Method in brief: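 Using primary human bronchial epithelial cultures, the assay captures IP-10 by ELISA one day (24 h) after exposure. Parallel SRB staining of total protein flags overt cytotoxicity. Fits run bidirectionally relative to DMSO.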

[2] = read-out: Monokine induced gamma interferon (MIG), CXCL9 (gene 4283); test: BSK_BE3C_MIG: BioMAP Diversity Plus: BE3C Assay for Monokine induced gamma interferon (MIG) Biomarker Activity (AID 2283035); details: primary human bronchial epithelial cells; actives raise or lower the signal;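 further: MIG protein measured by ELISA in BE3C cultures after 24 h of dosing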
Method in brief: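 MIG level was determined by ELISA after 24 h chemical treatment of primary human bronchial epithelial cells. Values were fitted bidirectionally with DMSO as the negative control and activity baseline.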

[3] = read-out: Plasminogen activator inhibitor-1 (PAI1), SERPINE1 (gene 5054); test: BSK_BE3C_PAI1: BioMAP Diversity Plus: BE3C Assay for Plasminogen activator inhibitor-1 (PAI1) Biomarker Activity (AID 2283037); details: primary human bronchial epithelial cells; actives raise or lower the signal
Method in brief: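 PAI-1 biomarker levels in treated human bronchial epithelial cells are determined by ELISA at 24 h. Both increases and decreases relative to DMSO are fitted.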

[4] = read-out: Urokinase-type plasminogen activator receptor (uPAR), PLAUR (gene 5329); test: BSK_BE3C_uPAR: BioMAP Diversity Plus: BE3C Assay for Urokinase-type plasminogen activator receptor (uPAR) Biomarker Activity (AID 2283039); details: primary human bronchial epithelial cells; actives raise or lower the signal;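 further: uPAR protein level measured by ELISA on the cells; cells exposed to compound for one day before measurement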
Method in brief: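 A uPAR ELISA serves as the readout, taken 24 h after treating primary human bronchial epithelial cells. Responses in either direction are fitted against DMSO, which defines baseline activity.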

[5] = read-out: Interleukin-6 (IL6), IL6 (gene 3569); test: BSK_CASM3C_IL6: BioMAP Diversity Plus: CASM3C Assay for Interleukin-6 (IL6) Biomarker Activity for (AID 2283040); details: primary human coronary artery smooth muscle cells; actives raise or lower the signal
[6] = read-out: Tissue plasminogen activator (tPA), PLAT (gene 5327); test: BSK_BE3C_tPA: BioMAP Diversity Plus: BE3C Assay for Tissue plasminogen activator (tPA) Biomarker Activity (AID 2283041); details: primary human bronchial epithelial cells; actives raise or lower the signal
Method in brief: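 Bidirectional curve fitting relative to DMSO defined activity, with tPA detected by ELISA in chemically treated human bronchial epithelial primary cells at 24 hours.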

[7] = read-out: Interleukin-8 (IL8), CXCL8 (gene 3576); test: BSK_CASM3C_IL8: BioMAP Diversity Plus: CASM3C Assay for Interleukin-8 (IL8) Biomarker Activity (AID 2283042); details: primary human coronary artery smooth muscle cells; actives raise or lower the signal;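 further: IL-8 protein level quantified by ELISA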
[8] = read-out: Human Leukocyte Antigen - DR isotype (HLADR), HLA-DRA (gene 3122); test: BSK_CASM3C_HLADR: BioMAP Diversity Plus: CASM3C Assay for Human Leukocyte Antigen - DR isotype (HLADR) Biomarker Activity (AID 2283043); details: primary human coronary artery smooth muscle cells; actives raise or lower the signal;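 further: cell-surface HLA-DR protein level quantified by ELISA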
[9] = read-out: Macrophage colony-stimulating factor (MCSF), CSF1 (gene 1435); test: BSK_CASM3C_MCSF: BioMAP Diversity Plus: CASM3C Assay for Macrophage colony-stimulating factor (MCSF) Biomarker Activity (AID 2283044); details: primary human coronary artery smooth muscle cells; actives raise or lower the signal;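 further: M-CSF protein amount quantified by ELISA after 24 h exposure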
[10] = read-out: Low-density lipoprotein receptor (LDLR), LDLR (gene 3949); test: BSK_CASM3C_LDLR: BioMAP Diversity Plus: CASM3C Assay for Low-density lipoprotein receptor (LDLR) Biomarker Activity (AID 2283045); details: primary human coronary artery smooth muscle cells; actives raise or lower the signal;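 further: LDLR protein level on the cell surface quantified by ELISA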
[11] = read-out: Monocyte Chemoattractant Protein-1 (MCP1), CCL2 (gene 6347); test: BSK_CASM3C_MCP1: BioMAP Diversity Plus: CASM3C Assay for Monocyte Chemoattractant Protein-1 (MCP1) Biomarker Activity (AID 2283046); details: primary human coronary artery smooth muscle cells; actives raise or lower the signal;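 further: MCP-1 level quantified by ELISA 24 h after dosing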
[12] = BSK_CASM3C_Proliferation: Cell Proliferation Assessment in the BioMAP Diversity Plus: CASM3C Assay (AID 2283047); details: primary human coronary artery smooth muscle cells;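 further: sulforhodamine B total protein stain as relative cell number at 560 nm; sub-confluent cells exposed 48 h before staining; fitted both ways against DMSO so gain or loss of cell number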
[13] = read-out: Monokine induced gamma interferon (MIG), CXCL9 (gene 4283); test: BSK_CASM3C_MIG: BioMAP Diversity Plus: CASM3C Assay for Monokine induced gamma interferon (MIG) Biomarker Activity (AID 2283048); details: primary human coronary artery smooth muscle cells; actives raise or lower the signal;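 further: MIG protein level measured by ELISA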
[14] = read-out: serum amyloid A (SAA), SAA1 (gene 6288); test: BSK_CASM3C_SAA: BioMAP Diversity Plus: CASM3C Assay for serum amyloid A (SAA) Biomarker Activity (AID 2283049); details: primary human coronary artery smooth muscle cells; actives raise or lower the signal;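 further: SAA protein level quantified by ELISA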
[15] = BSK_CASM3C_SRB: Viability Assessment in the BioMAP Diversity Plus: CASM3C Assay (AID 2283050); details: primary human coronary artery smooth muscle cells;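 further: cells exposed to compound for 24 h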
[16] = read-out: Thrombomodulin, THBD (gene 7056); test: BSK_CASM3C_Thrombomodulin: BioMAP Diversity Plus: CASM3C Assay for Thrombomodulin Biomarker Activity (AID 2283051); details: primary human coronary artery smooth muscle cells; actives raise or lower the signal;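 further: thrombomodulin protein level measured by ELISA 24 h after dosing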
[17] = read-out: Tissue Factor, F3 (gene 2152); test: BSK_CASM3C_TissueFactor: BioMAP Diversity Plus: CASM3C Assay for Tissue Factor Biomarker Activity (AID 2283052); details: primary human coronary artery smooth muscle cells; actives raise or lower the signal;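 further: cell surface tissue factor protein level read by ELISA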
[18] = read-out: Interferon-gamma inducible Protein 10 (IP10), CXCL10 (gene 3627); test: BSK_hDFCGF_IP10: BioMAP Diversity Plus: hDFCGF Assay for Interferon-gamma inducible Protein 10 (IP10) Biomarker Activity (AID 2283053); details: primary human foreskin fibroblasts; actives raise or lower the signal
Method in brief: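 IP-10 levels, quantified by ELISA, are taken from human foreskin fibroblast cultures 24 h after chemical treatment, with DMSO serving as negative control and baseline for bidirectional analysis.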

[19] = read-out: Urokinase-type plasminogen activator receptor (uPAR), PLAUR (gene 5329); test: BSK_CASM3C_uPAR: BioMAP Diversity Plus: CASM3C Assay for Urokinase-type plasminogen activator receptor (uPAR) Biomarker Activity (AID 2283054); details: primary human coronary artery smooth muscle cells; actives raise or lower the signal;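 further: cell-surface uPAR protein level quantified by ELISA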
[20] = read-out: Vascular cell adhesion molecule 1 (VCAM1), VCAM1 (gene 7412); test: BSK_CASM3C_VCAM1: BioMAP Diversity Plus: CASM3C Assay for Vascular cell adhesion molecule 1 (VCAM1) Biomarker Activity (AID 2283055); details: primary human coronary artery smooth muscle cells; actives raise or lower the signal;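 further: VCAM-1 protein level quantified by ELISA on the cells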
[21] = read-out: Collagen III, COL3A1 (gene 1281); test: BSK_hDFCGF_CollagenIII: BioMAP Diversity Plus: hDFCGF Assay for Collagen III Biomarker Activity (AID 2283056); details: primary human foreskin fibroblasts; actives raise or lower the signal
Method in brief: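 Human foreskin primary fibroblasts were exposed to test chemicals for 24 h, after which collagen III was quantified by ELISA. Activity was fitted bidirectionally against DMSO as negative control and baseline.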

Measured: AC50

[Cd+2].[Cl-].[Cl-]
inactive: [1] | [2] | [3] | [4] | [6] | [7] | [16]
active: [3] 3.97 µM | [5] 4.02 µM and 2.92 µM | [6] 26 µM | [8] 9.22 µM and 6.47 µM | [9] 6.22 µM and 3.72 µM | [10] 6.42 µM and 6.31 µM | [11] 7.14 µM and 4.39 µM | [12] 2.7 µM and 2.27 µM | [13] 4.6 µM and 4.58 µM | [14] 3.68 µM and 2.71 µM | [15] 15.4 µM and 15.2 µM | [17] 5.81 µM and 8.45 µM | [18] 15.9 µM and 13.5 µM | [19] 9.94 µM and 6.24 µM | [20] 4.05 µM and 3.51 µM | [21] 3.57 µM and 4.55 µM
